Out of some 5,500 compounds screened, about 2,000 (36%) were called active. Inconclusive results (about 18%) are left out. The list shows a part of the results. A number with no mark means an inactive call. No stated cut-off is given here; in the data, active means normalized growth mostly below about 0.91 (no sharp cut-off); inconclusive means no clear call, values can overlap the other calls; inactive means mostly above about 0.92.
Assay: chemical genetic growth profiling, strain panel (AID 1159580);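 further: tested at 20 µM; growth read once vehicle control cultures reached saturation at 30 °C; 1 = growth at the plate median or of vehicle wells; lower values mean less growth of the strain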
Conditions: growth OD

SMILES: CC(C)c1c(O)ccc2c1CCC1C(C)(C)CCC[C@]21C (some centres not stated)
- normalized growth (S. cerevisiae deletion strains, locus YJR066W, strain TOR1, active compounds read low): 0.709 (active)
- normalized growth (S. cerevisiae deletion strains, locus YKL009W, strain mrt4, active compounds read low): 0.822 (active)
- normalized growth (S. cerevisiae deletion strains, locus YKL068W, active compounds read low): 1.03
- normalized growth (S. cerevisiae deletion strains, locus YKL085W, strain MDH1 (second series), active compounds read low): 0.358 (active)
- normalized growth (S. cerevisiae deletion strains, locus YKL085W, strain MDH1, active compounds read low): 0.358 (active)
- normalized growth (S. cerevisiae deletion strains, locus YKL160W, strain elf1, active compounds read low): 0.729 (active)
- normalized growth (S. cerevisiae deletion strains, locus YKL190W, strain CNB1, active compounds read low): 0.0594 (active)
- normalized growth (S. cerevisiae deletion strains, locus YKR001C, strain vps1, active compounds read low): 0.0785 (active)
- normalized growth (S. cerevisiae deletion strains, locus YKR026C, strain gcn3, active compounds read low): 0.993
- normalized growth (S. cerevisiae deletion strains, locus YKR091W, strain srl3, active compounds read low): 0.78 (active)
- normalized growth (S. cerevisiae deletion strains, locus YLL001W, strain dnm1, active compounds read low): 0.819 (active)
- normalized growth (S. cerevisiae deletion strains, locus YLL026W, active compounds read low): 0.263 (active)
- normalized growth (S. cerevisiae deletion strains, locus YLL041C, strain sdh2, active compounds read low): 0.55 (active)
- normalized growth (S. cerevisiae deletion strains, locus YLR027C, strain aat2, active compounds read low): 0.254 (active)
- normalized growth (S. cerevisiae deletion strains, locus YLR039C, strain RIC1, active compounds read low): 0.127 (active)
- normalized growth (S. cerevisiae deletion strains, locus YLR058C, strain SHM2, active compounds read low): 0.104 (active)
- normalized growth (S. cerevisiae deletion strains, locus YLR102C, strain apc9, active compounds read low): 0.214 (active)
- normalized growth (S. cerevisiae deletion strains, locus YLR113W, strain HOG1, active compounds read low): 0.3 (active)
- normalized growth (S. cerevisiae deletion strains, locus YLR221C, strain rsa3, active compounds read low): 0.337 (active)
- normalized growth (S. cerevisiae deletion strains, locus YLR258W, strain gsy2, active compounds read low): 0.343 (active)
- normalized growth (S. cerevisiae deletion strains, locus YLR262C, strain YPT6 (second series), active compounds read low): 0.146 (active)
- normalized growth (S. cerevisiae deletion strains, locus YLR268W, strain sec22, active compounds read low): 0.191 (active)
- normalized growth (S. cerevisiae deletion strains, locus YLR320W, strain mms22, active compounds read low): 0.22 (active)
- normalized growth (S. cerevisiae deletion strains, locus YLR342W, strain FKS1 (second series), active compounds read low): 0.139 (active)
- normalized growth (S. cerevisiae deletion strains, locus YLR342W, strain FKS1, active compounds read low): 0.43 (active)
- normalized growth (S. cerevisiae deletion strains, locus YLR357W, strain rsc2, active compounds read low): 1.14
- normalized growth (S. cerevisiae deletion strains, locus YLR370C, strain arc18, active compounds read low): 1.06
- normalized growth (S. cerevisiae deletion strains, locus YLR371W, strain rom2, active compounds read low): 0.186 (active)
- normalized growth (S. cerevisiae deletion strains, locus YLR384C, strain iki3, active compounds read low): 1.01
- normalized growth (S. cerevisiae deletion strains, locus YLR418C, strain cdc73, active compounds read low): 0.125 (active)
- normalized growth (S. cerevisiae deletion strains, locus YML016C, strain PPZ1, active compounds read low): 0.438 (active)
- normalized growth (S. cerevisiae deletion strains, locus YML032C, strain rad52, active compounds read low): 0.315 (active)
- normalized growth (S. cerevisiae deletion strains, locus YML120C, strain ndi1, active compounds read low): 0.235 (active)
- normalized growth (S. cerevisiae deletion strains, locus YML124C, strain tub3, active compounds read low): 0.241 (active)
- normalized growth (S. cerevisiae deletion strains, locus YMR058W, strain fet3, active compounds read low): 0.968
- normalized growth (S. cerevisiae deletion strains, locus YMR078C, strain ctf18, active compounds read low): 0.211 (active)
- normalized growth (S. cerevisiae deletion strains, locus YMR125W, strain sto1, active compounds read low): 0.928
- normalized growth (S. cerevisiae deletion strains, locus YMR129W, active compounds read low): 0.692 (active)
- normalized growth (S. cerevisiae deletion strains, locus YMR205C, strain PFK2, active compounds read low): 0.305 (active)
- normalized growth (S. cerevisiae deletion strains, locus YMR223W, strain ubp8, active compounds read low): 0.21 (active)
- normalized growth (S. cerevisiae deletion strains, locus YMR231W, strain pep5, active compounds read low): 0.93
- normalized growth (S. cerevisiae deletion strains, locus YMR307W, strain GAS1, active compounds read low): 0.179 (active)
- normalized growth (S. cerevisiae deletion strains, locus YNL067W, strain RPL9B, active compounds read low): 0.279 (active)
- normalized growth (S. cerevisiae deletion strains, locus YNL071W, strain lat1, active compounds read low): 0.13 (active)
- normalized growth (S. cerevisiae deletion strains, locus YNL128W, strain TEP1, active compounds read low): 0.205 (active)
- normalized growth (S. cerevisiae deletion strains, locus YNL183C, strain NPR1, active compounds read low): 0.627 (active)
- normalized growth (S. cerevisiae deletion strains, locus YNL209W, strain ssb2, active compounds read low): 0.689 (active)
- normalized growth (S. cerevisiae deletion strains, locus YNL233W, strain BNI4, active compounds read low): 0.0951 (active)
- normalized growth (S. cerevisiae deletion strains, locus YNL248C, strain rpa49, active compounds read low): 0.989
- normalized growth (S. cerevisiae deletion strains, locus YNL250W, strain rad50, active compounds read low): 0.786 (active)
- normalized growth (S. cerevisiae deletion strains, locus YNL271C, strain bni1, active compounds read low): 0.74 (active)
- normalized growth (S. cerevisiae deletion strains, locus YNL298W, strain CLA4, active compounds read low): 0.636 (active)
- normalized growth (S. cerevisiae deletion strains, locus YNL307C, strain MCK1, active compounds read low): 0.0705 (active)
- normalized growth (S. cerevisiae deletion strains, locus YNL322C, strain KRE1 (second series), active compounds read low): 1.03
- normalized growth (S. cerevisiae deletion strains, locus YNL322C, strain KRE1, active compounds read low): 0.0898 (active)
- normalized growth (S. cerevisiae deletion strains, locus YNR049C, strain mso1, active compounds read low): 0.994
- normalized growth (S. cerevisiae deletion strains, locus YNR052C, strain pop2, active compounds read low): 0.313 (active)
- normalized growth (S. cerevisiae deletion strains, locus YOL006C, strain TOP1, active compounds read low): 0.227 (active)
- normalized growth (S. cerevisiae deletion strains, locus YOL012C, strain htz1): 0.469
- normalized growth (S. cerevisiae deletion strains, locus YOL147C, strain pex11, active compounds read low): 0.131 (active)
- normalized growth (S. cerevisiae deletion strains, locus YOR001W, strain rrp6, active compounds read low): 0.556 (active)
- normalized growth (S. cerevisiae deletion strains, locus YOR061W, strain CKA2, active compounds read low): 0.173 (active)
- normalized growth (S. cerevisiae deletion strains, locus YOR069W, strain VPS5, active compounds read low): 0.372 (active)
- normalized growth (S. cerevisiae deletion strains, locus YOR070C, strain gyp1, active compounds read low): 0.157 (active)
- normalized growth (S. cerevisiae deletion strains, locus YOR080W, strain dia2, active compounds read low): 0.685 (active)
- normalized growth (S. cerevisiae deletion strains, locus YOR083W, strain WHI5, active compounds read low): 0.424 (active)
- normalized growth (S. cerevisiae deletion strains, locus YOR106W, strain vam3, active compounds read low): 0.274 (active)
- normalized growth (S. cerevisiae deletion strains, locus YOR136W, strain idh2, active compounds read low): 0.287 (active)
- normalized growth (S. cerevisiae deletion strains, locus YOR144C, strain elg1, active compounds read low): 0.295 (active)
- normalized growth (S. cerevisiae deletion strains, locus YOR184W, strain ser1, active compounds read low): 0.134 (active)
- normalized growth (S. cerevisiae deletion strains, locus YOR231W, strain MKK1, active compounds read low): 0.366 (active)
- normalized growth (S. cerevisiae deletion strains, locus YOR265W, strain rbl2, active compounds read low): 0.31 (active)
- normalized growth (S. cerevisiae deletion strains, locus YOR270C, strain vph1, active compounds read low): 0.632 (active)
- normalized growth (S. cerevisiae deletion strains, locus YOR290C, strain snf2, active compounds read low): 0.712 (active)
- normalized growth (S. cerevisiae deletion strains, locus YOR316C, strain cot1, active compounds read low): 0.263 (active)
- normalized growth (S. cerevisiae deletion strains, locus YPL051W, strain arl3, active compounds read low): 0.322 (active)
- normalized growth (S. cerevisiae deletion strains, locus YPL078C, strain atp4, active compounds read low): 0.925
- normalized growth (S. cerevisiae deletion strains, locus YPL106C, strain sse1, active compounds read low): 0.815 (active)
- normalized growth (S. cerevisiae deletion strains, locus YPL240C, strain hsp82, active compounds read low): 0.29 (active)
- normalized growth (S. cerevisiae deletion strains, locus YPL241C, strain CIN2, active compounds read low): 0.166 (active)
- normalized growth (S. cerevisiae deletion strains, locus YPL256C, strain CLN2, active compounds read low): 0.521 (active)
- normalized growth (S. cerevisiae deletion strains, locus YPR119W, strain clb2, active compounds read low): 0.187 (active)
- normalized growth (S. cerevisiae deletion strains, locus YPR141C, strain kar3, active compounds read low): 1.01
- normalized growth (S. cerevisiae deletion strains, locus YPR163C, strain tif3, active compounds read low): 0.187 (active)
- normalized growth (S. cerevisiae deletion strains, locus YPR167C, strain met16, active compounds read low): 0.139 (active)
- normalized growth (S. cerevisiae deletion strains, strain wtn01, active compounds read low): 0.132 (active)
- normalized growth (S. cerevisiae strains, strain wild type, active compounds read low): 0.0726 (active)

From PubChem BioAssay AID1159580 (chemical genetic matrix, 2015)
